Experimental data from PubChem BioAssay (NCI).
This is part of a sample that, as a whole, favours compounds with a hit. Of some 83,000 tested, about 20% had one in any assay.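 Activity criterion: percent growth below 10, measured after cells in 96-well plates were exposed to a single compound concentration for 48 hours.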 A number with no mark means an inactive call. Activity calls are given as the source filed them.

These compounds were tested on NCI-H322M lung (assay: NCI-60 one-dose screen, 48 h (100 = growth as untreated, 0 = no growth, -100 = all killed)). Details: 10 µM unless noted.
Procedure: Growth inhibition of the NCI-H322M human Non-Small Cell Lung tumor cell line is measured as a screen for anti-cancer activity. Cells are grown in 96 well plates and exposed to the test compound for 48 hours. Compounds are tested at a single concentration, which is 10^-5 M for most compounds. The reported endpoint is percent growth (GI% or GIPRCNT), where numbers from 0 - 100% represent growth inhibition, and numbers from -100% - 0 represent cell death. For example, a value of 40 represents 60% growth inhibition. A value of 0 means no net growth occurred over the course of the experiment. A value of -40 indicates 40% of cells at the beginning of the experiment died by the end of the experiment. A value of -100 means all cells are dead at the end of the experiment.
NCI-60 Human Tumor Cell Lines Screen was performed using the standard one-dose NCI protocol, which is described in more detail at https://dtp.cancer.gov/discovery_development/nci-60/default.htm.
Compounds with GIPRCNT values below 10 were considered active. Activity score was based on GIPRCNT using the following formula: […]
Score is 0 for GIPRCNT values of 100 or above, 50 for GIPRCNT values of 0, and 100 for GIPRCNT values of -100.

Structure (SMILES) | growth
COc1ccc2nc(SCC(=O)Nc3ccccc3C)[nH]c2c1 | 90%
CNC(=O)c1c(NC(=O)c2ccc(C(C)(C)C)cc2)sc2c(CN(C)C)c(O)ccc12 | 17.1%
CC1CN=C(c2cccc(-c3ccc(-c4ccccc4)o3)c2)N1 (stereo not given) | 4.39% (active)
COc1cc2c3c(n(CCCCNCCCn4c5c(c6cc(OC)c(OC)cc6c4=O)C(=O)c4cc6c(cc4-5)OCO6)c(=O)c2cc1OC)-c1cc2c(cc1C3=O)OCO2 | 90.5%
C#Cc1cccc(Nc2nc3ccc([N+](=O)[O-])cc3nc2Nc2cccc(C#C)c2)c1 | 1.22% (active)
C[C@@H]1CC[C@@]2(OC1)O[C@H]1C[C@H]3[C@@H]4CC=C5C[C@@H](O[C@@H]6O[C@H](CO)[C@@H](O[C@@H]7O[C@@H](CO)[C@H](O)[C@H]7O)[C@H](O)[C@H]6O[C@@H]6O[C@@H](C)[C@H](O)[C@@H](O)[C@H]6O)CC[C@]5(C)[C@H]4CC[C@]3(C)[C@H]1[C@@H]2C | -87.7% (active)
O=C(Nc1nc(C(=O)N2CCN(C(c3ccccc3)c3ccccc3)CC2)cs1)c1ccc(NC2CCCCC2)c([N+](=O)[O-])c1 | 91.6%
CCCCc1oc2ccccc2c1C(=O)c1ccc(O)cc1 | 85.1%
O=C(O)c1cccc(N/C=C/C(=O)c2cc3cc(Br)ccc3oc2=O)c1 | 100%
O=c1[nH]cnc2c1C(c1ccc(Br)cc1)c1sc3c(F)cccc3c1O2 (stereo not given) | 88.1%
C/C(C=O)=C\c1ccc2c(c1)OCO2 | 135%
Cc1ccc(/C=C/C(=O)c2ccc(NC(=O)CSc3nc4c([nH]3)c(=O)n(C)c(=O)n4C)cc2)c(C)c1 | 71.3%
C=C(CO)[C@@H]1CC[C@]2(COC3CCCCO3)CC[C@]3(C)[C@H](CC[C@@H]4[C@@]5(C)C=C(C=O)C(=O)C(C)(C)[C@@H]5CC[C@]43C)[C@@H]12 (stereo not given in full) | -22.6% (active)
C#CC#CC#CC#CC#CC#CC#CC#CCC1OCC(COC(=O)O[C@@H](C(=O)O[C@H]2C[C@@]3(O)[C@@H](OC(=O)c4ccccc4)[C@@H]4[C@]5(OC(C)=O)CO[C@@H]5C[C@H](O)[C@@]4(C)C(=O)[C@H](OC(C)=O)C(=C2C)C3(C)C)[C@@H](NC(=O)c2ccccc2)c2ccccc2)O1 (stereo not given in full) | 29.1%
COc1ccc(-c2ccc(=O)oc2C#Cc2cc(OC)c(OC)c(OC)c2)cc1O | 31.5%
CC12CCC(/C(=C/NNc3ccc([N+](=O)[O-])cc3[N+](=O)[O-])C1=O)C2(C)C (stereo not given) | 83.6%
Cc1nn(-c2ccccc2)c(N2CCCCC2)c1/C=N/NC(=O)Cn1c(=O)sc2ccccc21 | 76.3%
Cc1ccccc1OCC(O)COc1ccccc1C | 95.4%
COc1ccc(Cl)cc1Nc1nc(C(F)(F)F)ccc1C(=O)N/N=C/c1ccccc1Cl | 1.34% (active)
CN(C)c1ccc(/C=C/C(=O)c2ccc(Nc3nc(Nc4ccc(F)cc4)nc(Nc4ccc(Cl)cc4)n3)cc2)cc1 | 95.7%

Structure (SMILES) | growth
CC(=O)N/C(=C1/OC(C(O)C(O)C(O)CO)CN1C)[P+](c1ccccc1)(c1ccccc1)c1ccccc1 (stereo not given) | 95.1%
C#CC#CC#CC#CC#CC#CC#CC#CC[C@H]1OC[C@@H](COC(=O)O[C@@H](C(=O)O[C@H]2C[C@@]3(O)[C@@H](OC(=O)c4ccccc4)[C@@H]4[C@]5(OC(C)=O)CO[C@@H]5C[C@H](O)[C@@]4(C)C(=O)[C@H](OC(C)=O)C(=C2C)C3(C)C)[C@@H](NC(=O)c2ccccc2)c2ccccc2)O1 | 54.6%
CCN(CC)S(=O)(=O)c1ccc(S(=O)(=O)N2CCC[C@@H](C(=O)N3CCN(C(=O)OC(C)(C)C)CC3)C2)cc1 | 88.5%
Cc1nc2ccccc2c(/C=C/c2ccc(C(F)(F)F)cc2)c1C(=O)/C=C/c1ccccc1 | 20.5%
CC/C=C\C/C=C/C=C1/C(=O)C=C[C@@H]1C/C=C\CCCC(=O)OC | 95.8%
O=C1NC(=C(Cl)Cl)/C(=N/S(=O)(=O)N2CCCCC2)N1 | 92.5%
Cc1nn(-c2ccccc2)c(/N=C/N(C)C)c1/C=C/C(=O)c1ccc(Cl)cc1 | 101%
COc1ccc(/C=C/C(=O)c2cc3c(N)c(C(=O)Nc4ccccc4C)sc3nc2C)cc1 | 35.7%
CN1CCN(c2ccc3c(c2)nc(NNC(=O)c2cnccn2)c2cccn23)CC1 | 21.5%
CC1=CCC[C@@H]2C1(C)CC[C@H](C)[C@@]2(C)CC1=CC(=O)C(SC(C)(C)C)=CC1=O (stereo not given in full) | 87.6%
CC[C@@H](c1ccc2cc(OC)ccc2c1)C(C)(C)C(=O)F | 124%
COc1ccccc1-n1c(-c2cc(O)ccc2C)cn2c3c(=O)[nH]c(=O)n(C)c3nc12 | 36%
C#CCOc1cccc(-c2ncc3cc(NC(=O)CCl)ccc3n2)c1 | 69.4%
CC(C)c1ccc(-n2c(=S)[nH]c3sc4c(c3c2=O)CCC(=O)C4)cc1 | 78%
COc1ccc(C(O)c2cc3c(N)c(C(=O)Nc4cccc(Cl)c4)sc3nc2C)cc1 (stereo not given) | 46.6%
CCCCn1sc(=O)n(Cc2ccc(CNC(=O)OCc3ccc4c(Cl)cc(Cl)c(O)c4n3)cc2)c1=O | 61.5%
COc1ccc(OC)c(Nc2nnc(-c3ccc(Cl)cc3)o2)c1 | 56.9%
Cc1ccc(C)c2c1C(O)(C#Cc1ccccc1)c1ccccc1C2(O)C#Cc1ccccc1 (stereo not given) | 55.8%
COc1ccc(C(c2cc(OC)c(OC)c(OC)c2)N2CCN(Cc3ccccc3)CC2)cc1 (stereo not given) | 65.1%
CCN(CC)CCOc1nc2c3ccc(Cl)cc3nn2c2ccccc12 | 29.2%
